Bioluminescence data for 30 molecules are collected here from the supplement of paper PMC10811239.

The subject of this assay is LEGO organoid PTCC (PTEN-/-; TP53-/-; CDKN2A-/-; CDKN2B-/-). The experiment in a line: bioluminescence (viable cell) signal fold change after vs before treatment, normalised to DMSO (ratio); higher = more tumour cell growth / less inhibition. The settings on record: 10 µM; treatment time 6 days. Here is the method:
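Luc2-labelled iPSC-derived glioblastoma-like organoids (LEGOs, genotypes PT = PTEN-/-;TP53-/-, PTCC = plus CDKN2A/B-/-, PTN = plus NF1-/-) were treated with 10 uM drug for 6 days (applied every other day) at 37 C. Bioluminescence imaging was done before treatment and 2 days after the last dose. BLI signals were normalised to the DMSO control on the same day and then to the pre-treatment signal (N=3).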
For the molecule `Cl.CNCC\C=C1\c2ccccc2CCc2ccccc12` [Nortriptyline hydrochloride], the bioluminescence was found to be 0.717.
With `Cl.Cl.OCCOCCN1CCN(C(c2ccccc2)c2ccc(Cl)cc2)CC1` (stereo not given) [Hydroxyzine dihydrochloride] the figure was 0.859; with `FC(F)(F)c1ccc(CNc2ccc(Cc3c[nH]c4ncc(Cl)cc34)cn2)cn1` [Pexidartinib], 3.05.
With `O=C(c1cc(Cc2n[nH]c(=O)c3ccccc23)ccc1F)N1CCN(C(=O)C2CC2)CC1` [Olaparib] the figure was 1.32; with `CC(C(=O)O)c1cccc(C(=O)c2ccccc2)c1` (stereo not given) [Ketoprofen], 1.2.
The value for `COc1ccc(CNc2nc(N3CCC[C@H]3CO)ncc2C(=O)NCc2ncccn2)cc1Cl` [Avanafil] was 0.873; that for `C[C@@H]1CCN(C(=O)CC#N)C[C@@H]1N(C)c1ncnc2[nH]ccc12` [Tofacitinib] was 1.34.
Regarding `NS(=O)(=O)Cc1noc2ccccc12` [Zonisamide], the bioluminescence is 1.19.
Take `CCc1c2c(nc3ccc(OC(=O)N4CCC(N5CCCCC5)CC4)cc13)-c1cc3c(c(=O)n1C2)COC(=O)[C@]3(O)CC` [Irinotecan]: the bioluminescence stood at 2.25.
For `CCCC(CCC)C(=O)O` [Valproic Acid], the bioluminescence came out at 0.784.
As to `CS(=O)(=O)OCCCCOS(C)(=O)=O` [Busulfan], the bioluminescence turned out to be 1.3.
With `CSc1ccc2c(c1)N(CCC1CCCCN1C)c1ccccc1S2.Cl` (stereo not given) [Thioridazine hydrochloride] the figure was 0.704; with `Clc1ccc2c(c1)C(N1CCNCC1)=Nc1ccccc1O2` [Amoxapine], 1.25.
For `CO[C@H]1/C=C/O[C@@]2(C)Oc3c(C)c(O)c4c(O)c(c(/C=N/N5CCN(C6CCCC6)CC5)c(O)c4c3C2=O)NC(=O)/C(C)=C\C=C\[C@H](C)[C@H](O)[C@@H](C)[C@@H](O)[C@@H](C)[C@H](OC(C)=O)[C@@H]1C` [Rifapentine], the bioluminescence was 0.434.
`CC(C)Cc1ccc(C(C)C(=O)O)cc1` (stereo not given) [Ibuprofen]: the bioluminescence is 0.624.
With `CC[C@@]1(O)C(=O)OCc2c1cc1n(c2=O)Cc2cc3c(CN(C)C)c(O)ccc3nc2-1.Cl` [Topotecan hydrochloride] the figure was 0.236; with `CC(=O)OCC(=O)[C@@]1(O)CC[C@H]2[C@@H]3CCC4=CC(=O)C=C[C@]4(C)[C@H]3[C@@H](O)C[C@@]21C` [Prednisolone-21-acetate], 1.01; with `CC[C@H](C)C(=O)O[C@H]1C[C@@H](C)C=C2C=C[C@H](C)[C@H](CC[C@@H]3C[C@@H](O)CC(=O)O3)[C@H]21` [Lovastatin], 1.02.
Take `Cl.O.O=C1Cc2cc(CCN3CCN(c4nsc5ccccc45)CC3)c(Cl)cc2N1` [Ziprasidone hydrochloride monohydrate]: the bioluminescence is 1.05.
For `CNC(=O)c1cc(Oc2ccc(NC(=O)Nc3ccc(Cl)c(C(F)(F)F)c3)cc2)ccn1.Cc1ccc(S(=O)(=O)O)cc1` [Sorafenib tosylate], the bioluminescence amounted to 0.343.
The value for `COc1cc2ncnc(Nc3ccc(F)c(Cl)c3)c2cc1OCCCN1CCOCC1` [Gefitinib] was 1.22; that for `Cc1nc2n(c(=O)c1CCN1CCC(c3noc4cc(F)ccc34)CC1)CCCC2O` (stereo not given) [Paliperidone] was 0.722.
For `Cl.N=C1CCCN1Cc1[nH]c(=O)[nH]c(=O)c1Cl` [Tipiracil hydrochloride], the bioluminescence came out at 1.21.
The value for `CCCCCCCCCCC[C@@H](C[C@@H]1OC(=O)[C@H]1CCCCCC)OC(=O)[C@H](CC(C)C)NC=O` [Orlistat] was 0.925; that for `CC(C)Oc1ccc(-c2nc(-c3cccc4c3CC[C@@H]4NCCO)no2)cc1C#N` [Ozanimod] was 0.828; that for `C[C@]12C=CC(=O)C=C1CC[C@@H]1[C@@H]2[C@@H](O)C[C@@]2(C)[C@H]1CC[C@]2(O)C(=O)CO` [Prednisolone] was 1.29.
With `CO[C@H]1C(=O)[C@]2(C)[C@@H](OC)C[C@H]3OC[C@@]3(OC(C)=O)[C@H]2[C@H](OC(=O)c2ccccc2)[C@]2(O)C[C@H](OC(=O)[C@H](O)[C@@H](NC(=O)OC(C)(C)C)c3ccccc3)C(C)=C1C2(C)C` [Cabazitaxel], the bioluminescence came to 7.3.
With `CCCc1nc(C)c2c(=O)[nH]c(-c3cc(S(=O)(=O)N4CCN(CC)CC4)ccc3OCC)nn12` [Vardenafil], the bioluminescence came to 1.16.
Turning to `CCC1(c2ccccc2)C(=O)NCNC1=O` [Primidone], the bioluminescence worked out at 0.824.
With `CN[C@H]1CC[C@@H](c2ccc(Cl)c(Cl)c2)c2ccccc21.Cl` [Sertraline hydrochloride], the bioluminescence was found to be 0.888.
